Measured values as given in PubChem BioAssay (NCATS).
Results filed as inconclusive are left out. The source made the active and inactive calls. Calls follow the shape of the dose curve; as a rule, active = well fitted inhibition curve with a large enough effect; inconclusive = small, poorly fitted or top-dose-only effect; inactive = flat fitted curve, though single readings scatter.

Test: qHTS for Inhibitors of Plasmodium falciparum (7G8) proliferation (AID 504316); also: nearly all actives have a fitted effect of over 65% in size;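 as to activity change, negative = inhibition: 0% = DMSO vehicle and -100% = 0.29 µM artemisinin full kill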
Details: P. falciparum 7G8 in erythrocytes, SYBR Green DNA, 72 h; series mostly up to 6.7 µM; activity change, negative = inhibition: at the top concentration
Description: Plasmodium falciparum is a virulent malarial parasite that kills 1-2 million people worldwide each year. Malaria not only inflicts tremendous suffering and morbidity on the human population, but has dramatically influenced the course of civilization with profound sociological and economic implications (Shah, S. 2010). Transmitted by mosquitoes, the sporozoite form of the parasite enters the blood stream to infect hepatocytes, where they become merozoites that infect red blood cells (erythrocytes). Within erythrocytes, merozoites begin a […] cycle of growth and division, after which the parasite is released to infect new red blood cells. Gametocytes, which form within erythrocytes as well, circulate in the bloodstream and are ingested by the mosquito, thereby completing the life cycle (see CDC website). To profile malarial lines for differential chemical responses and to identify inhibitors of malarial growth, an assay that measures P. falciparum growth and replication within erythrocytes was employed. This assay uses a DNA binding fluorescent dye (SYBR Green) to detect parasite DNA following cell lysis. Because mature erythrocytes lack DNA, only Plasmodium-derived DNA is detected. The P. falciparum line cp250, derived from a malarial isolate from Cambodia, (Mu, J., et al. 2010) was added to the panel of lines, Dd2, HB3, 7G8 and GB4 in this study. Laboratory of Assay Development and Screening Technology [ADST] and NIH Chemical Genomics Center [NCGC] Boston University, Chemistry Department, Center for Chemical Methodology and Library Development [CMLD-BU] NIH National Institute of Allergy and Infectious Diseases [NIAID]
ADST Assay Protocol Summary: The 1536-well SYBR Green viability assay was based on the method of Bennett et al (2004) and described previously in 1536-well format (Yuan J., et al. 2009). For screening 3 ul culture medium was dispensed into 1536 well black clear bottom plates (Aurora Biotechnologies) using a Multidrop Combi (Thermo Fisher Scientific Inc.), 23 nL compounds in DMSO were added by a pin transfer (Cleveland, P.H. and Koutz, P.J, 2005) using a pin tool-based delivery system (Kalypsys), and 5 ul of erythrocytes infected with P. falciparum one of five lines (cp250, Dd2, HB3, 7G8 or GB4, 0.3% parasitemia, 2.5% hematocrit final concentration) were added. The plates were incubated at 37C in a humidified incubator in 5% CO2 for 72 h, and 2 ul lysis buffer (20 mM Tris HCl, 10 mM EDTA, 0.16% saponin, 1.6% triton X, 10X SYBR Green I (supplied as 10,000X final concentration by Invitrogen) was added to each well. The plates were mixed for 25 sec with gentle shaking and incubated overnight at room temperature in the dark. The following morning, fluorescence intensity at 485(14) nm excitation and 535(25) nm emission wavelengths was measured on an EnVision (Perkin Elmer) plate reader. Plate reads were normalized relative to the control inhibitor (0.29 uM artemisinin) and vehicle (DMSO) wells present on each plate and then corrected by an algorithm using vehicle-only control plates at the beginning and end of the compound plate stack. References Shah, S. (2010). The Fever: how malaria has ruled humankind for 500,000 years. New York, Sarah Crichton Books. CDC web site, http://www.cdc.gov/malaria/about/biology/index.html Mu, J., Myers, R.A., Jiang, H., Liu, S., Ricklefs, S., Waisberg, M., Chotivanich, K., Wilairatana, P., Krudsood, S., White, N.J., et Plasmodium falciparum genome-wide scans for positive selection, recombination hot spots and resistance to antimalarial drugs Nature Genetics 2010, 42, pp 268-271 Bennett TN, Paguio, M., Gligorijevic, B., Seudieu, C., Kosar, A. D., Davidson, E., and Roepe, P. D. Novel, rapid, and inexpensive cell-based quantification of antimalarial drug efficacy Antimicrobial Agents Chemother. 2004, 48(5): pp 1807-10 Yuan J, Johnson RL, Huang RL, Wichterman J, Jiang HY, Hayton K, Fidock DA, Wellems TE, Inglese J, Austin CP, Su XZ. […]
Potency is read from the fitted curve at half-maximal effect.

Row | Structure (SMILES) | activity change, negative = inhibition | Potency
1 | C=CCNC(=O)[C@H]1C=C(OC)C(=O)C[C@H]2c3ccccc3C[C@]12C | -4.72% (inactive) | 
2 | CN1c2ccccc2[C@@]2(O)C(=O)[C@@]1(C)[C@@H]1C=CCC[C@H]12 | 2.76% (inactive) | 
3 | C[C@@H]1C=CCCO[C@]12C(=O)Nc1ccccc12 | -2.12% (inactive) | 
4 | O=C(NN=C1C[C@@H](O)[C@H](O)[C@H]2[C@@H]3C(=O)N(C[C@@H]4CCCO4)C(=O)[C@@H]3CC[C@H]12)OCc1ccccc1 | 1.99% (inactive) | 
5 | CC(=O)OC[C@H]1O[C@@H](ON=C(C)CCN2CCCCc3nc(C)c(C)cc32)[C@H](OC(C)=O)[C@@H](OC(C)=O)[C@H]1OC(C)=O | 0.565% (inactive) | 
6 | CCOC(=O)[C@@]1([C@@H](NC(=O)OC)c2ccccc2)CCCC1=O | 1.99% (inactive) | 
7 | COC(=O)C1=C(C(=O)OC)[C@@H]2N(C)c3ccccc3[C@@]23C[C@@H](C(=O)OC)N(C(=O)c2ccco2)C3=N1 |  | inactive
8 | COCC=CC1=CC2=CC(=O)C(C)(OC(=O)c3cnc4ccccc4n3)C(=O)C2=CN1Cc1ccccc1 (stereo not given) | -3.71% (inactive) | 
9 | CC(=O)OC[C@H]1O[C@@H](ON=CC[C@@H]2C=C[C@@H](OC(C)=O)[C@@H](COC(C)=O)O2)[C@@H](OC(C)=O)[C@@H](OC(C)=O)[C@@H]1OC(C)=O | 15.7% (inactive) | 
10 | COC(=O)CCC(=O)OC1(C)C(=O)C=C2C=C(C3CC3)N(Cc3ccco3)C=C2C1=O (stereo not given) |  | inactive
11 | Cc1ccc(C#C[C@@H]2C=C[C@H](Oc3ccc4c(c3)OCO4)[C@@H](CO)O2)c(C)c1 | -7.4% (inactive) | 
12 | O=C(NC(CC1=CCCCC1)c1ccccc1)C(F)(F)F (stereo not given) | 2.78% (inactive) | 
13 | COC(=O)[C@H](Cc1ccccc1)NC(=O)O[C@@H]1C(=O)c2cc(OC)ccc2O[C@H]1c1ccc(OC)c(Br)c1 | -12.1% (inactive) | 
14 | O=C1[C@@H]2[C@H]3[C@H](O)[C@H](O)CC(=NOC[C@@H](O)COCc4ccco4)[C@@H]3CC[C@H]2C(=O)N1C1CCCCC1 | -4.66% (inactive) | 
15 | CCOC(=O)CNC(=O)O[C@H]1C(=O)c2ccc(OC)cc2O[C@@H]1c1ccc2c(c1)OCO2 | -8.84% (inactive) | 
16 | CC(=O)[C@H]1[C@H](CCc2ccccc2)NC(=O)N(Cc2ccccc2)[C@@H]1C |  | inactive
17 | C[C@H]1Cc2c(-c3ccccc3)nc3c(c2CO1)CN(C(=O)Cc1cccs1)CC3 |  | inactive
18 | CC1(OC(=O)CCc2ccccc2)C(=O)C=C2C=C(C3CC3)OC=C2C1=O (stereo not given) | -2.31% (inactive) | 
19 | C=CCC1(O)C=CCC2C3C4C(OC(C)(C)C)C2C1C34 (stereo not given) | 8.53% (inactive) | 
20 | C[C@H]1C[C@@H](C)O[C@@]2(C1)C(=O)N(CC1CC1)c1ccccc12 | 12.2% (inactive) | 

Row | Structure (SMILES) | activity change, negative = inhibition | Potency
21 | O=C(NN=C1C[C@@H](O)[C@H](O)[C@H]2[C@@H]3C(=O)N(c4cccc(Oc5ccccc5)c4)C(=O)[C@@H]3CC[C@H]12)OCc1ccccc1 | -2.27% (inactive) | 
22 | CC(CCC#N)[N+](=O)[O-] (stereo not given) | 7.51% (inactive) | 
23 | COc1cccc([C@@H]2Oc3ccc(OC)cc3C[C@@H]2OC(=O)N[C@H]2CCCc3ccccc32)c1 |  | 1510 nM (active)
24 | C(=Cc1nc(-c2ccccc2)oc1Nc1ccc2ccccc2c1)c1ccccc1 |  | inactive
25 | COC(=O)[C@H](COC(C)(C)C)NC(=O)O[C@@H]1C(=O)c2cc(OC)ccc2O[C@H]1c1ccc(OC)c(Br)c1 | -12.4% (inactive) | 
26 | CCN1C(=NCCCOC(C)C)NC(c2ccccc2)C(C(=O)OC)=C1C (stereo not given) | -15.9% (inactive) | 
27 | CCN1C(=O)NC(c2cccc(C(F)(F)F)c2)C(C(C)=O)=C1C (stereo not given) | -3.37% (inactive) | 
28 | CC1(OC(=O)C2CCCC2)C(=O)C=C2C=C(c3ccsc3)N(Cc3ccc4c(c3)OCO4)C=C2C1=O (stereo not given) | -14% (inactive) | 
29 | COc1cc2c(c(OC)c1OC)CC(C)=C(C)CC2NC(=O)C(F)(F)F (stereo not given) | -12.3% (inactive) | 
30 | COC(=O)c1c(C(=O)OC)c2c3ccccc3cc(C3CC3)n2c1C(=O)OC | -5.41% (inactive) | 
31 | CCN1C(=O)N(S(=O)(=O)C(F)(F)F)C(c2ccccc2)C(C(=O)OC)=C1C (stereo not given) | -5.91% (inactive) | 
32 | C=CCNC(=O)N1CCc2nc(CCCC)c3c(c2C1)CO[C@@H](C)C3 |  | inactive
33 | CCCCCCC(=O)Cc1cc(OC)c(OC)cc1C=C(C(C)=O)C(=O)OC | -11.2% (inactive) | 
34 | O=C(N[C@H](c1cccc(Br)c1)[C@@H]1CCCC=C1c1ccccc1)C(F)(F)F | -9.26% (inactive) | 
35 | COC(=O)c1ccc(CN2C(=O)[C@]3(OCCC=C[C@@H]3C)c3cc(OC)ccc32)cc1 | -17% (inactive) | 
36 | Cn1c(-c2ccccc2)c(O)c(=O)c2ccccc21 | 2.13% (inactive) | 
37 | Cc1ccc(S(=O)(=O)OC[C@@H]2CN3[C@H](c4ccc(Br)cc4)[C@H](C)CC[C@H]3C(=O)O2)cc1 | 4.68% (inactive) | 
38 | C[C@H](ON=C1[C@H]2CCn3c(=O)n(-c4ccccc4)c(=O)n3[C@@H]2[C@H](O)[C@@H]2O[C@H]12)c1cn([C@H](CO)Cc2ccccc2)nn1 | 4.43% (inactive) | 
39 | COC(=O)CC=C[C@@H](C)[C@H](NC(=O)OC)c1ccccc1Br | 0.645% (inactive) | 
40 | C=C(C)C(=O)OC[C@H]1CN2[C@H](c3ccc(Br)cc3)[C@H](C)CC[C@H]2C(=O)O1 | 6.35% (inactive) | 
